Screening results deposited in PubChem by several laboratories.
FAK inh = FAK kinase inhibitors, primary screen, biochemical. biochemical FAK kinase activity assay. inhibition, %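 (tested at 7 µM)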. hit rate 0.84% among 97,000; in the data active = inhibition above about 19%;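 note: 0% = DMSO and 100% = reference compound high control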
PKA kinase inh = inhibitors of human PKA kinase activity, primary screen, biochemical, ATP-depletion luminescence, Kemptide substrate | inhibition, % at 6 µM | hit rate 0.1% among 65,000 | cAMP-dependent protein kinase catalytic subunit alpha (Homo sapiens), P17612 | PKA Kemptide phosphorylation, Kinase-Glo ATP luminescence;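 active = inhibition above the screen-wide mean inhibition plus 3 SD, cut at about 21% in these data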
PLK1 kinase inh = human PLK1 kinase inhibitors, primary screen, biochemical, TR-FRET. Serine/threonine-protein kinase PLK1 (Homo sapiens), P53350. recombinant PLK1 kinase, TR-FRET peptide phosphorylation. inhibition, % at 10 µM. hit rate 0.53% among 97,000. AID 619, 2007;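 active = inhibition of 50% or more in the single-concentration screen; inactive = inhibition below 50%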;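 note: 0% = DMSO max control and 100% = H-89 dihydrochloride min control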
Target sequence (P53350 whole entry, looked up): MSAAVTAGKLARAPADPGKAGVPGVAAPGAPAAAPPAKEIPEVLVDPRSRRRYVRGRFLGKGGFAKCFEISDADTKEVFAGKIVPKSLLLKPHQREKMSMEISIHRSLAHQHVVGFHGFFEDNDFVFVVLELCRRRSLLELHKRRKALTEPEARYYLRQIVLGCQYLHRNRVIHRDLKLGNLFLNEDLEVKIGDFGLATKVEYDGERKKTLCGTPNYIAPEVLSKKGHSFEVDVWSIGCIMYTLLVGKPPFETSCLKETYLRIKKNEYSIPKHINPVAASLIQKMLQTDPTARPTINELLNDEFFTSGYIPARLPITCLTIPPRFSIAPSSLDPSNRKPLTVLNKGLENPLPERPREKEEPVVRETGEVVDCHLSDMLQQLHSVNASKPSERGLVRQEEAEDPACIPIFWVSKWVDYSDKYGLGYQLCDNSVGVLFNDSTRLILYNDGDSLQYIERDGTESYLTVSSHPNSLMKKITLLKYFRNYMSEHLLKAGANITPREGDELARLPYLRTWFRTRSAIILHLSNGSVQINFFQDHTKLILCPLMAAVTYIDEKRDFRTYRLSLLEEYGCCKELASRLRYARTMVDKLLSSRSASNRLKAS
PLK1 PBD inh = Plk1 polo box domain binding inhibitors, primary screen, biochemical, fluorescence polarization | Serine/threonine-protein kinase PLK1 (Homo sapiens), P53350 | Plk1 PBD phosphopeptide binding | inhibition, %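 (tested at about 20 µM)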 | hit rate 0.13% among 97,000; in the data active = inhibition above about 34%, passing the limit was not always enough
ROCK2 blocker = inhibitors of human ROCK2 kinase, primary screen, biochemical, high-throughput, luminescence. purified ROCK2, Kinase-Glo ATP depletion luminescence. inhibition, % at 6 µM. hit rate 0.35% among 60,000. AID 604, 2007;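 active = inhibition above the screen-wide mean inhibition plus 3 SD, cut at about 18% in these data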;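 note: plate controls were DMSO wells for no effect and Y-27632 control wells after no-enzyme background subtraction for full effect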
JNK3 inh = JNK3 kinase activity inhibitors, primary screen, biochemical, human, purified enzyme; HTS; inhibition, % at 8 µM; hit rate 0.61% among 60,000; AID 746, 2007; in the data active = inhibition above about 17%;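 note: 0% = DMSO and 100% = reference inhibitor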
PLK1 confirm = PLK1 kinase activity inhibitors, confirmation, biochemical, TR-FRET, duplicate runs | hit rate 20% among 210 | recombinant PLK1 kinase, TR-FRET peptide phosphorylation | shares compounds with PLK1 kinase inh | AID 744, 2007 | inhibition, % at 10 µM;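 active = inhibition at or above 50% in each of two repeat confirmation tests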;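 note: 0% = DMSO max control and 100% = H-89 kinase-blocked min control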
TR-FRET interf = compound interference with Plk1 assay readout, artefact control for Plk1 kinase inhibitor project, biochemical, TR-FRET, compound added post-reaction. AID 756, 2007. shares compounds with PLK1 kinase inh. 210 tested, under 10 active. inhibition (interference), % at 10 µM;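 active = both duplicate runs show 50% or greater inhibition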;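 note: 0% = DMSO max control and 100% = H-89 min control inhibited reaction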
* = called active by the depositor; . = not tested or not shown. Compounds with a hit are over-represented: about 1.5% of the library has one in this group of screens.

SMILES | FAK inh | PKA kinase inh | PLK1 kinase inh | PLK1 PBD inh | ROCK2 blocker | JNK3 inh | PLK1 confirm | TR-FRET interf
CCN1CCN(C(=O)C2CCN(Cc3nc(-c4ccc(Cl)cc4)oc3C)CC2)CC1 | . | 6 | . | . | 6 | 3 | . | .
N#CCCS(=O)(=O)c1nnnn1-c1ccccc1 | -2 | 3 | -7 | 0 | 2 | -1 | . | .
Cn1c(=O)c2c(SCc3cccnc3)nc(CC(C)(C)C)nc2n(C)c1=O | 8 | 8 | 73* | -8 | 8 | -2 | 0 | -53
COc1ccc(CC(=O)Nc2cc(C)on2)cc1OC | 2 | . | -13 | -23 | . | . | . | .
CCOC(=O)c1cnc2c(C#N)c(C)nn2c1C | -11 | 8 | -4 | 23 | 2 | 2 | . | .
Cc1cc(C)c(NC(=O)c2ccc(S(=O)(=O)N3CCOCC3)cc2)c(C)c1 | -8 | 3 | 72* | -3 | -1 | -2 | -11 | -48
O=C(COc1ccccc1C(=O)N/N=C\c1ccc(O)c(O)c1)N/N=C/c1ccc(O)c(O)c1 | 2 | . | 86* | 5 | . | . | 72* | 69*
NC1=CC(=O)c2cccc3cccc1c23 | 16 | 0 | 78* | 17 | 3 | -2 | 21 | -17
CCOC(=O)c1[nH]c(C)c(C(=O)NCCN2CCOCC2)c1C | -3 | 4 | 74* | -21 | -2 | -7 | -10 | -52
COC(=O)C1C2C=CC3(CN(c4cccc(Cl)c4)C(=O)C13)O2 (stereo not given) | -4 | 5 | 74* | -34 | 1 | -1 | -2 | -50
Cc1c(NC(=O)C(C)N2C(=O)C3C4C=CC(C4)C3C2=O)c(=O)n(-c2ccccc2)n1C (stereo not given) | 1 | 3 | 71* | -20 | 2 | 2 | -6 | -47
CC(=O)Nc1cccc(-c2nc3ccccc3c(=O)o2)c1 | 4 | 9 | -9 | -2 | 8 | 18* | . | .
CCOC(=O)C1CN(S(=O)(=O)c2cccc(C(F)(F)F)c2)c2cc(CC(=O)OC)ccc2O1 (stereo not given) | 1 | . | -2 | 25 | . | . | . | .
COc1cccc(NC(=O)C2CCCN(S(=O)(=O)c3cccc4cccnc34)C2)c1 (stereo not given) | -6 | 5 | -9 | -15 | 5 | -9 | . | .
Cn1c(=O)oc2cc(S(=O)(=O)N3CCOCC3)ccc21 | 0 | -1 | -4 | -24 | -2 | -5 | . | .
CCOc1ccc(C2=NNC(c3cccs3)=Nc3ccc(OCC)cc32)cc1 | 2 | . | -11 | -27 | . | . | . | .
COc1cc(-c2nnc(SCc3cc(=O)oc4cc(O)c(O)cc34)o2)cc(OC)c1OC | 5 | . | 77* | 2 | . | . | 26 | 1
CCCCOC(=O)CCn1c(=S)oc2ccccc21 | -4 | 7 | 125* | 13 | 4 | 0 | -8 | -52
CCOc1ccc(Nc2nc(Cc3nnc(SCC(=O)NCc4ccco4)n3CC)cs2)cc1 | 5 | 6 | -15 | -4 | 4 | 2 | . | .
CCOC(=O)CNC(c1ccccc1)c1cc(Br)ccc1NC(=O)OCC (stereo not given) | 0 | . | 93* | 9 | . | . | -1 | -54
CCOC(=O)c1sc2ncnc(OC)c2c1C | 4 | 4 | 12 | 34 | 0 | 0 | . | .
COc1ccc(C(C)=O)cc1COC(=O)c1cccc(N(C)C)c1 | . | 8 | . | . | 4 | 16 | . | .
COCCCNC(=O)c1ccc(CS(=O)(=O)c2ccc(Br)cc2)o1 | -4 | -6 | 75* | -16 | 1 | -4 | -6 | -50
COc1cccc(-c2nc(CS(=O)CC(=O)NC3CCCC3)c(C)o2)c1 (stereo not given) | 3 | 8 | 66* | 15 | 2 | 0 | . | .
Cc1cccc2[nH]c3c(N4CCC5(CC4)OCCO5)ncnc3c12 | 6 | . | -10 | -15 | . | . | . | .
SMILES | FAK inh | PKA kinase inh | PLK1 kinase inh | PLK1 PBD inh | ROCK2 blocker | JNK3 inh | PLK1 confirm | TR-FRET interf
CN(C)c1ccc(N2CN=C3SCC(=O)N3C2)cc1 | 15 | . | 5 | -15 | . | . | . | .
CCOc1ccc(-c2nc(CSCC(=O)N3CCN(C(=O)c4ccco4)CC3)c(C)o2)cc1 | -5 | 5 | 74* | -3 | 6 | 4 | -14 | -52
CCOC(=O)c1sc2nc[nH]c(=O)c2c1C | 5 | . | 79* | -23 | . | . | 73* | -15
O=C1c2ccccc2-c2c1cccc2C(=O)N1CCCCC1 | 1 | . | -9 | -4 | . | . | . | .
COCCn1c(SCC(=O)Nc2cc(C)on2)nnc1-c1c[nH]c2ccccc12 | -3 | 4 | 71* | -2 | 2 | -4 | 0 | -51
Cc1c(C)n(C(=O)CSc2nc3ccccc3[nH]2)c2ccccc12 | 3 | . | -3 | -13 | . | . | . | .
CC1CCN(CCCNC(=O)Cc2c(C(=O)O)n(C)c3ccccc23)CC1 | . | 11 | . | . | 5 | -1 | . | .
Cc1cccc(N=Nc2c(N)n[nH]c2-c2ccc(Cl)cc2)c1 | -7 | . | 71* | -3 | . | . | 59* | -49
CC1(c2ccccc2)NC(=O)N(CC(=O)Nc2ccc3c(c2)OCO3)C1=O (stereo not given) | 0 | . | 91* | -1 | . | . | -11 | -52
CCOc1ccc(OCC)c(-c2c(=O)n(OCc3ccc(C(C)(C)C)cc3)c3ccccc3[n+]2[O-])c1 | -1 | . | -8 | -11 | . | . | . | .
O=C(CCn1cccc1)NCc1ccc(Cl)cc1 | 10 | 11 | -17 | -37 | 4 | 3 | . | .
O=C(c1cccc2c1-c1ccccc1/C2=N/O)N1CCCCC1 | . | 4 | . | . | 8 | 26* | . | .
CSc1ccc(N2C(=O)NC3(CCCCC3)C2=O)cc1 | -11 | 7 | -7 | 2 | -3 | 3 | . | .
COCCn1c(SCc2cccnc2)nnc1-c1c[nH]c2ccccc12 | -1 | 0 | 75* | -21 | -1 | -4 | -9 | -47
CC(=O)[C@@H]1[C@@H]2C(=O)N(C3CCCCC3)C(=O)[C@@H]2C2c3ccccc3C=CN21 (stereo not given in full) | 13 | . | -19 | -17 | . | . | . | .
CC(=O)N1CCN(c2ccc(NC(=O)c3ccc4c(c3)OCO4)cc2)CC1 | 0 | 5 | -11 | -6 | 4 | -7 | . | .
CCn1c(=S)sc2c(=O)[nH]c(C)nc21 | 0 | 7 | 58* | 7 | 4 | -2 | . | .
Cc1ccccc1NCC(=O)N/N=C/C(Br)=C/c1ccccc1 | 2 | . | -3 | 21 | . | . | . | .
CCOc1cc(NC(=S)NCCCN2CCOCC2)c(OCC)cc1NC(=O)CC(C)C | 0 | . | -9 | 5 | . | . | . | .
